TDP-43 tox inh: qHTS of TDP-43 Inhibitors: NCGC Sytravon Library Screen. Potency, µM (series often up to 46.1 µM), hits mostly activators. 0.45% of 45,000 active. yeast TDP-43 toxicity rescue, BacTiter-Glo growth, 24 h; active means well fitted activation curve with a large enough effect; further: 0% is about no effect; nearly all actives have a fitted effect of over 55% in size
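TDP-43-expressing yeast, pregrown in raffinose, seeded at OD600 0.02 in galactose medium with compound for 24 hr at 30 deg C. Growth read by BacTiter-Glo luminescence, so rescue of toxicity appears as activation.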
Numbers without * were called inactive; i = inactive. Many of the other results were omitted from the sample, so hits are more common in it than they were. Potency means the concentration at half of the fitted maximal effect.

SMILES	TDP-43 tox inh
S=C(Nc1ccc(Cl)cc1)c1nc2ccccc2[nH]1	10µM*
Cc1nc(N2CCN(C)CC2)c2c(C)c(C(=O)Nc3ccc(F)cc3)sc2n1	i
N/C(=N\OC(=O)c1cccc(Cl)c1)c1cccnc1	11.2µM*
CCC(C)C(=O)Nc1nc2ccc(OC)cc2s1 (stereo unspecified)	11.2µM*
N=C1C(c2ccccc2)=C(O)CN1c1cccc2ccccc12	i
CC1Cc2ccccc2N1C(=O)COC(=O)c1c2c(nc3ccccc13)CCCCC2 (stereo unspecified)	14.1µM*
C/C(=N/NC(=O)c1cc(C)[nH]n1)c1ccncc1	i
CC(=O)c1c(C)[nH]c(C(=O)Nc2nc(-c3ccccc3)c(C)s2)c1C	i
C#CCOc1c(Br)cc(/C=C2/C(=O)ON=C2C)cc1OC	i
COc1ccc(Cl)cc1S(=O)(=O)N1CCCC(C(=O)N2CCOCC2)C1 (stereo unspecified)	i
Cc1cc(C)n(CCNC(=O)c2ccco2)n1	i
Cc1cc(/C=C(\C#N)C(=O)N2CCCCC2)cc(C)c1O	i
O=C(C1CCCN(S(=O)(=O)c2ccc(Cl)cc2)C1)N1CCCC1 (stereo unspecified)	i
Cc1ccccc1Cn1c(C)c(C(=O)NCC(C)C)sc1=O	i
COc1cccc(C(O)c2nc(-c3ccccc3C)cs2)c1 (stereo unspecified)	11.2µM*
CCCC(=NC(C)CC)C1=C(O)CC(c2ccccc2)CC1=O (stereo unspecified)	i
Cc1ccc(C(=O)NCC(=O)NCc2ccc(Cl)cc2)s1	i
O=C(/C=C/c1cccc([N+](=O)[O-])c1)NCCc1ccc(F)cc1	i
Cc1ccc(NC(=O)[C@@H]2CCCN2S(=O)(=O)c2ccccc2F)cc1	i
O=C(NC(=S)NNC(=O)c1ccccc1O)c1cccnc1	i
Cc1ccc(S(=O)(=O)N2CCCC2C(=O)Nc2ccc(Br)cc2)cc1 (stereo unspecified)	12.6µM*
CCN(CC)S(=O)(=O)c1cccc(NC(=O)c2cccc(S(=O)(=O)N3CCCC3)c2)c1	i
CC(=O)c1ccc(NC(=O)CSc2nc(=O)cc(N)n2-c2ccccc2)cc1	i
CC1CC1C(=O)Nc1nc(-c2cccs2)c(-c2cccs2)s1 (stereo unspecified)	11.2µM*
COc1ccc(Cl)cc1NC(=S)NN1CCOCC1	i
SMILES	TDP-43 tox inh
COc1ccc(Br)cc1C(=O)Nc1ccc(C(=O)O)cc1	4.47µM*
O=C(NC(=S)NCC1CCCO1)c1ccc([N+](=O)[O-])cc1 (stereo unspecified)	i
Cc1cc(C)n(C(=O)CNC(=O)c2ccc(Cl)cc2Cl)n1	i
Cc1cc2c(c(SCC(=O)NCc3ccccc3Cl)n1)C(=O)OC2	i
NS(=O)(=O)c1ccc(CCNC(=O)CSc2ncnc3ccccc23)cc1	i
CC1CN(c2oc(-c3ccco3)nc2C#N)CC(C)O1 (stereo unspecified)	i
CC1Cc2ccccc2N1C(=O)COC(=O)Cn1nnc(-c2ccccc2)n1 (stereo unspecified)	i
CCN(CC)S(=O)(=O)c1ccc(NC(=O)CSc2ncnc3ccccc23)cc1	22.4µM*
O=C(COC(=O)CCc1ccccc1)NCc1ccc2c(c1)OCO2	i
CC(C)=NNc1nc(-c2ccccc2)c(C)s1	i
Cn1c(SCC(=O)Nc2ccccc2)nnc1C(F)(F)F	i
COc1ccc(C)cc1NC(=O)c1sc2nc(C)nc(N3CCOCC3)c2c1C	i
O=C(NCc1cccc(Cl)c1)c1ccc(-c2ccc(F)c(F)c2)c2ccoc12	i
Cc1cccc(C)c1NC(=O)CNC(=O)c1ccc2c(c1)NC(=O)CS2	i
CC(=O)c1ccc(N(CC(=O)NCCc2ccccc2)C(=O)c2csnn2)cc1	i
CCOc1ccc(NC(=O)C2C(c3ccccc3)C2(Cl)Cl)cc1 (stereo unspecified)	i
O=C(Oc1ccnc2cc(Cl)ccc12)N1CCCCCC1	3.16µM*
N/C(=N\OC(=O)CCCOc1ccccc1)c1ccc([N+](=O)[O-])cc1	i
CC(C)Cc1csc(NC(=O)c2ccc(F)cc2)c1C(=O)O	i
O=C(Cc1ccc(Cl)cc1)NCCCNC(=O)c1cccnc1	i
O=C(NCc1cccs1)c1ccc2sc(C3=C[C@@H](O)[C@@H](O)[C@@H](CO)O3)nc2c1	i
Cc1ccc(S(=O)(=O)NC(=O)C2(C)CCN2C(=O)c2ccccc2)nc1 (stereo unspecified)	i
CC1CCN(CC(C)OC(=O)c2ccco2)CC1 (stereo unspecified)	i
Cc1nc(N2CCCCC2)c2c(C)c(C(=O)Nc3ccccc3C(F)(F)F)sc2n1	17.8µM*
CCOC(=O)c1c(N)sc(N)c1C(=O)OCC	i
SMILES	TDP-43 tox inh
CC(C)n1cc(C(=O)N2CCCC(N3CCN(c4cccc(Cl)c4)CC3)C2)cn1 (stereo unspecified)	i
CN(CC1COc2ccccc2O1)C(=O)CSc1nncs1 (stereo unspecified)	i
O=C(CSc1nc2scc(-c3ccccc3)c2c(=O)[nH]1)N1CCOCC1	i
CCOC(=O)c1c(NC(=O)CSc2ncnc3[nH]ncc23)sc2c1CCC(C)C2 (stereo unspecified)	i
Fc1ccc(-n2c(-c3ccco3)nc3nc4ccccc4nc32)cc1	i
COc1ccc(Cl)cc1NC(=S)Nc1ccc(Cl)cn1	i
Cc1ccc(C)c(C(O)c2ncc(-c3ccc(F)cc3)[nH]2)c1 (stereo unspecified)	i
COc1cc(C(=O)OCC(=O)Nc2ccc(C)cc2)cc(OC)c1OC	i
COc1ccc2c(c1)Cc1sc(NC(=O)c3ccc(Cl)cc3)nc1-2	i
CCc1ccc2nc(NC(=O)CCCc3cccs3)sc2c1	i
CN(C)C(=O)c1ccc2c(c1[N+](=O)[O-])C(=O)c1ccccc1C2=O	10µM*
COc1ccc(OC)c(C(O)c2ncc(-c3ccc(C(F)(F)F)cc3)[nH]2)c1 (stereo unspecified)	i
CCCCN(CCCC)CC(O)COc1ccc(Br)cc1 (stereo unspecified)	i
CCCN(C(=O)Cc1coc2cc(OC)ccc12)C1CCS(=O)(=O)C1 (stereo unspecified)	i
OC(c1ccc(F)c(F)c1)c1nc(-c2cc(F)cc(F)c2)cs1 (stereo unspecified)	i
O=C(CNCc1ccccn1)Nc1cc(C(F)(F)F)ccc1N1CCOCC1	i
Nc1ncc(-n2cncn2)c(-c2ccc(Cl)cc2)n1	i
Cc1nc2ccc(NC(=O)c3ccc(=O)[nH]c3)cc2s1	i
O=C(NCc1ccc(F)c(F)c1)c1cccc2c(-c3cccnc3)coc12	10µM*
Cc1ccccc1C(=O)Nc1nnc([C@@H]2C[C@H](O)[C@@H](CO)O2)s1	i
Cc1ccc(-n2c(C)cc(/C=N/NC(N)=S)c2C)cc1	14.1µM*
O=C(C1CCCN(S(=O)(=O)c2cc(Cl)ccc2Cl)C1)N1CCCC1 (stereo unspecified)	14.1µM*
O=C(NCCc1ccccc1)c1ccc(-c2cccnc2)c2ccoc12	i
COc1ccc(Br)cc1C(=O)NC(=S)Nc1ccc2[nH]c(=O)[nH]c2c1	i
NC(=O)c1cc(C(=O)c2cccc(Cl)c2Cl)c[nH]1	i
Cc1ccc(-c2csc3nc[nH]c(=S)c23)cc1	14.1µM*
Cc1cc(C)c(C#N)c(SCC(O)COc2ccc(Br)cc2)n1 (stereo unspecified)	12.6µM*
CC(C)C(=O)Nc1nc2ccc(S(C)(=O)=O)cc2s1	i
NC(=S)N/N=C/c1cccc(/C=N/NC(N)=S)c1	i

Assay outcomes from PubChem BioAssay.
